Measured values from PubChem BioAssay (NCATS).
Inconclusive results are not listed. A call without a number means that no potency is given here. The source made the active and inactive calls. The call rests on the fitted dose curve; in most records, active means well fitted inhibition curve with a large enough effect; inconclusive means small, poorly fitted or top-dose-only effect; inactive means flat fitted curve, though single readings scatter.

Test: P-glycoprotein substrates identified in KB-8-5-11 adenocarcinoma cell line, qHTS therapeutic library screen (AID 1346987); further: nearly all actives have a fitted effect of over 65% in size
Conditions: KB-8-5-11 (P-gp overexpressing) viability, CellTiter-Glo, 72 h; series mostly up to 44.5 µM
Summary of the method: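 KB-8-5-11, a colchicine-selected P-gp-overexpressing KB-3-1 subline, was grown without colchicine for the assay. Cells were seeded at 500 cells/well, dosed in concentration-response and incubated 72 h at 37 degree C, 5% CO2. Viability was read by CellTiter-Glo luminescence.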
Potency means the concentration at half of the fitted maximal effect.

Compound | Potency | outcome
O=C(O)c1ccc(CCCc2ccc(OCCc3ccc(F)cc3)cc2)o1 | inactive | 
COC(=O)CC[C@@H](C)[C@H]1CC[C@H]2[C@@H]3CC(=O)[C@H]4C[C@H](OC(C)=O)CC[C@]4(C)[C@H]3CC[C@]12C | inactive | 
CC1(C)CC[C@]2(C(=O)O[C@@H]3O[C@H](CO)[C@@H](O)[C@H](O)[C@H]3O)CC[C@]3(C)C(=CCC4[C@@]5(C)C[C@@H](O)[C@H](O)[C@@](C)(CO)C5CC[C@]43C)C2C1 (stereo not given in full) | inactive | 
O=C(CCO[C@@H]1O[C@H](CO)[C@@H](O)[C@H](O)[C@H]1O)c1ccc(O)cc1 | inactive | 
CC1(C)CCC(C)(C)c2cc([C@@H](O)C(=O)Nc3ccc(C(=O)O)cc3F)ccc21 | inactive | 
CC(/C=C/C1(O)C2(C)COC1(C)CC(=O)C2)O[C@@H]1O[C@H](CO)[C@@H](O)[C@H](O)[C@H]1O (stereo not given in full) | inactive | 
C[C@@H]1O[C@@H](O[C@H]2[C@H](OC(=O)C34CCC(C)(C)CC3C3=CCC5C6(C)CC(O)C(O[C@@H]7O[C@H](CO)[C@@H](O)[C@H](O)[C@H]7O)C(C)(C(=O)O)C6CCC5(C)C3(CO)CC4)O[C@H](C)[C@H](O)[C@@H]2O)[C@H](O)[C@H](O)[C@H]1O[C@@H]1OC[C@@H](O)[C@H](O)[C@H]1O (stereo not given in full) |  | inactive [at 9.29 µM]
CCC(=O)N[C@@H]1Cc2ccccc2[C@H](c2ccccc2)C1 | inactive | 
CN1C(=O)c2ccccc2-n2c(nc3ccccc3c2=O)[C@@]12O[C@H]2c1ccccc1 | inactive | 
CC1=CCC2C(C)(CO)CCCC2(C)C1CC12OC1C(O)C(CO)=CC2O (stereo not given) | inactive | 
COC12CC3C(C(C)C1=CC(=O)O2)C(O)C(OC(C)=O)C1C(C)(C)C(OC(C)=O)CCC31C (stereo not given) | inactive | 
COc1ccc2c(c1)OC[C@]1(O)c3cc4c(cc3O[C@H]21)OCO4 | inactive | 
C=CC(C)(O)CC/C=C(\C)C(=O)OC1CC2(C(=O)O)CCC3(C)C(=CCC4C5(C)CCC(OC6OC(COC7OCC(O)C(O)C7O)C(O)C(OC7OCC(O)C(O)C7O)C6OC6OC(CO)C(O)C(O)C6OC6OCC(O)C(O)C6O)C(C)(C)C5CCC43C)C2CC1(C)C (stereo not given) |  | inactive [at 9.29 µM]
CN(NC(=O)CC(=O)NN(C)C(=S)c1ccccc1)C(=S)c1ccccc1 | 51.7 nM (active) | 
O=c1c2cccnc2n(-c2cccc([N+](=O)[O-])c2)c(=O)n1Cc1ccncc1 | inactive | 
